{"source": "PubChem BioAssay (NCATS)", "note": "Unmarked numbers belong to inactive results. No rule for the calls is given here. Potency is read from the fitted curve at half-maximal effect."}
{"system": "HIV-1 nucleocapsid protein NCp7 (binding to TG oligonucleotide)", "experiment": "HIV Nucleocapsid (AID 346);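 also: potency is for inhibitors that block NC binding and lower polarization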", "conditions": "HIV-1 NC / fluorescein-TGTGTGTG probe, fluorescence polarization", "summary_of_the_method": "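Reagents dispensed (10 nM TG4xF, 100 nM HIV-1 NC), plates spun, compounds pin-transferred, then incubated 1 hr at room temperature before FP imaging. Buffer: Hepes pH 7.5, 250mM NaCl, 1uM ZnCl2, 100 uM TCEP, 5 mM 2-mercaptoethanol.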", "units": {"Potency": "µM"}}
{"smiles": "COc1ccc(-c2nc3cnc(N4CCOCC4)nc3n(C3CC3)c2=O)cc1", "Potency": "> 20"}
{"smiles": "COc1cccc(-c2cncnc2NCc2ccccc2)c1", "Potency": "> 20"}
{"smiles": "O=S(=O)(c1ccccc1)N1CCC2(CCCN(c3ncccn3)C2)CC1", "Potency": "> 20"}
{"smiles": "Cn1cccc1C(=O)N1CCC2(CCN(Cc3ccccc3)CC2)CC1", "Potency": "> 20"}
{"smiles": "c1cncc(-c2nc(NCCN3CCOCC3)c3ccccc3n2)c1", "Potency": "> 20"}
{"smiles": "COc1ccc(NC(=O)N2CC3(CCNCC3)C2)cc1", "Potency": "> 20"}
{"smiles": "CCNc1ncc2nc(-c3ccccc3)c(=O)n(C)c2n1", "Potency": "> 20"}
{"smiles": "CN(C)C(=O)c1ccc(-c2nc(NCc3cccnc3)c3ccccc3n2)cc1", "Potency": "> 20"}
{"smiles": "O=C(Nc1cccc(F)c1)N1CC[C@@]2(CCCN(S(=O)(=O)c3ccccc3)C2)C1", "Potency": "> 20"}
{"smiles": "CN(C)c1ccc(-c2cc(NCc3cccnc3)ncn2)cc1", "Potency": "> 20"}
{"smiles": "CN(C)c1ccc(-c2cncnc2NCc2cccs2)cc1", "Potency": "> 20"}
{"smiles": "COCCn1c(=O)c(-c2ccccc2)nc2cnc(Oc3ccccc3)nc21", "Potency": "> 20"}
{"smiles": "COCCn1c(=O)c(-c2cc(F)cc(F)c2)nc2cnc(Oc3cccc(Cl)c3)nc21", "Potency": "> 20"}
{"smiles": "COc1ccccc1CNc1ncnc2ccc(-c3ccoc3)cc12", "Potency": "> 20"}
{"smiles": "CN1CCN(c2ncc3nc(-c4cc(F)cc(F)c4)c(=O)n(Cc4cccs4)c3n2)CC1", "Potency": "> 20"}
{"smiles": "c1ccc(Nc2ncnc3ccc(-c4ccc5c(c4)OCO5)cc23)cc1", "Potency": "> 20"}
{"smiles": "CNc1nc(-c2cccc(C#N)c2)nc2ccccc12", "Potency": "> 20"}
{"smiles": "Cn1c(=O)cnc2cnc(Nc3ccccc3)nc21", "Potency": "> 4"}
{"smiles": "O=C(c1ccncc1)N1CCC2(CCCN(c3ccccn3)C2)CC1", "Potency": "> 20"}
{"smiles": "Cn1cccc1C(=O)N1CCC[C@@]2(CCN(c3cccc(-c4ccccc4)c3)C2)C1", "Potency": "> 20"}
{"smiles": "COCCn1c(=O)c(-c2ccccc2)nc2cnc(Oc3ccc(OC)cc3)nc21", "Potency": "> 20"}
{"smiles": "Cn1cccc1C(=O)N1CCC2(CCN(Cc3ccc(C#N)cc3)CC2)CC1", "Potency": "> 20"}
{"smiles": "COc1ccc(-n2c(=O)c(-c3ccc(Cl)cc3)nc3cncnc32)cc1", "Potency": "> 4"}
{"smiles": "CC(=O)NCCNc1nc(-c2ccccc2C)nc2ccccc12", "Potency": "> 20"}
{"smiles": "O=c1c(-c2cc(F)cc(F)c2)nc2cncnc2n1Cc1ccc(F)cc1", "Potency": "> 20"}
{"smiles": "CCNc1ncc2nc(-c3ccc(OC)cc3)c(=O)n(Cc3cccs3)c2n1", "Potency": "> 20"}
{"smiles": "COCCn1c(=O)cnc2cnc(Oc3cccc(Cl)c3)nc21", "Potency": "> 20"}
{"smiles": "COc1ccc(Oc2ncc3nc(-c4ccc(F)cc4)c(=O)n(C[C@H]4CCCO4)c3n2)cc1", "Potency": "> 20"}
{"smiles": "Cc1noc(C)c1-c1cc(N2CCN(C)CC2)ncn1", "Potency": "> 20"}
{"smiles": "Cc1nc2cnc(N3CCN(C)CC3)nc2n(C2CC2)c1=O", "Potency": "> 20"}
{"smiles": "N#Cc1ccc(CN2CC[C@@]3(CCCN(C(=O)c4ccncc4)C3)C2)cc1", "Potency": "> 20"}
{"smiles": "COc1ccccc1-c1nccc(-n2ccnc2)n1", "Potency": "> 20"}
{"smiles": "CN(C)c1ncnc2ccc(-c3ccccc3C(F)(F)F)cc12", "Potency": "> 20"}
{"smiles": "COc1ccccc1-c1cncnc1NCCc1cnc[nH]1", "Potency": "> 20"}
{"smiles": "COc1ccc(-c2nc3cnc(Nc4ccccc4)nc3n(C[C@H]3CCCO3)c2=O)cc1", "Potency": "> 20"}
{"smiles": "Cc1ccccc1-c1nc(NCc2cccs2)c2ccccc2n1", "Potency": "> 20"}
{"smiles": "COc1ccc(C(=O)N2CCC3(CC2)CN(C(=O)Nc2cccc(C#N)c2)C3)cc1", "Potency": "> 20"}
{"smiles": "COc1ncc2nc(-c3ccc(Cl)cc3)c(=O)n(C[C@H]3CCCO3)c2n1", "Potency": "> 20"}
{"smiles": "Cn1cc(-c2nc3cnc(N4CCNCC4)nc3n(Cc3ccc(F)cc3)c2=O)c2ccccc21", "Potency": 20.8}
{"smiles": "O=S(=O)(c1ccccc1)N1CCC2(CCN(c3ccc(-c4ccccc4)cc3)CC2)CC1", "Potency": "> 20"}
